Bioassay records: PubChem BioAssay, Sanford-Burnham Center for Chemical Genomics
CYP2C9 inhib = blockers of cytochrome P450 2C9 activity – biochemical, luminescence, ADME assay, primary screen; hit rate 20% among 96,000; CYP2C9 Supersomes, luciferin-H conversion; P11712; inhibition, % at 5 µM;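 active = blocking of liver enzyme CYP2C9 beyond about 50% at 5 µM, limit read from the data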
Target sequence (P11712 whole entry, looked up): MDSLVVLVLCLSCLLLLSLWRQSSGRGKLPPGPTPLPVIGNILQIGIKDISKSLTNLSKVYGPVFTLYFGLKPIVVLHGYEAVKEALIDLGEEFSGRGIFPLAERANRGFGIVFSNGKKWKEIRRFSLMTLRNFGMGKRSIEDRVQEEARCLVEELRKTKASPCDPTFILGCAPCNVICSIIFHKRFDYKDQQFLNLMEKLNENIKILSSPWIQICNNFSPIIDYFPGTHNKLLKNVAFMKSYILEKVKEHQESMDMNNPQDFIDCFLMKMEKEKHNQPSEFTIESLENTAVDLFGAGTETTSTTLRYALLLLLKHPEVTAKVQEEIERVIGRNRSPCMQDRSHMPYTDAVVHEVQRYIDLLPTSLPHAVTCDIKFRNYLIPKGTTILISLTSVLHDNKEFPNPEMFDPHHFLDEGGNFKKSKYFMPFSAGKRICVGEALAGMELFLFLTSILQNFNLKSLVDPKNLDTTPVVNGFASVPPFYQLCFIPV
CYP2C9 activ = human CYP2C9 activators, primary screen, biochemical, luminescence. Cytochrome P450 2C9 (Homo sapiens), P11712. recombinant CYP2C9, luciferin-H conversion; active compounds read high; factor 1 = untreated enzyme, 0 = blocked. activation factor at 5 µM. hit rate 1.4% among 96,000;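 active = activation factor of 2 or more for CYP2C9 at a 5 µM dose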
CD11b adhes inh = inhibitors of CD11b/CD18 adhesion to fibrinogen, primary screen, K562 cells, luminescence; Integrin beta-2 (Homo sapiens) + Integrin alpha-M (Homo sapiens), P05107+P11215; ATPlite luminescence; Mn2+ added to activate the integrin; inhibition, % at 10 µM; hit rate 0.54% among 93,000; AID 1497, 2009;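 active = primary inhibition of 50% or more at 10 µM, then 40% or more on retest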
CYP2C19 activ = human CYP2C19 activators, primary screen, biochemical, luminescence | AID 1025, 2008 | Cytochrome P450 2C19 (Homo sapiens), P33261 | 96,000 tested, under 10 active | activation factor at 5 µM | recombinant CYP2C19, luciferin-H EGE luminescence; active compounds read high; 0 = fully inhibited enzyme, 1 = untreated enzyme;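 active = activation factor of at least 2 at 5 µM in the primary screen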
Mac1 fbg enh = enhancers of CD11b/CD18 adhesion to fibrinogen, primary screen, K562 cells, luminescence; ATPlite luminescence; hit rate 0.07% among 93,000; Integrin beta-2 (Homo sapiens) + Integrin alpha-M (Homo sapiens), P05107+P11215; AID 1499, 2009; activation, % at 10 µM;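 active = 10 µM primary screen giving 50% or more activity, confirmed by 40% or more on retest at that dose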
CYP2C19 inh = blockers of cytochrome P450 2C19 activity – biochemical, luminescence, ADME assay, primary screen. CYP2C19 Supersomes, luciferin-H EGE luminescence, 30 min. inhibition, % at 5 µM. hit rate 21% among 96,000. AID 778, 2007;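 active = CYP2C19 inhibition above a set limit at 5 µM in the primary screen, cut at about 50% in these data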
Large screens that a line does not name were inactive. Sampled rows, rich in hits. Any-hit rate of the full collection: about 28%.

COc1ccc(S(=O)(=O)Cc2ccc(C(=O)N3CCN(C(=O)c4ccco4)CC3)o2)cc1	CYP2C9 inhib 80
COc1ccc(N(C(=O)Cn2nnc3ccccc32)C(C(=O)NCc2ccco2)c2cccnc2)cc1 (stereo not given)	CYP2C19 inh 78.0
CN(Cc1nc(-c2cccnc2)no1)S(=O)(=O)c1ccc(Br)cc1	none
CCOC(=O)c1sc(NC(=O)C2CC2)nc1C	CYP2C9 inhib 61, CYP2C19 inh 63
CCN(CC)S(=O)(=O)c1cccc(C(=O)NC(C(=O)Nc2nnc(C)s2)C(C)C)c1 (stereo not given)	CYP2C9 inhib 78
CCCc1cc2c(cc1NC(=O)c1ccc(C)cc1)OCO2	CYP2C19 inh 98 (no result: CD11b adhes inh, Mac1 fbg enh)
CCN1CCN(C(=O)C2CCN(Cc3cc(Cl)ccc3O)CC2)CC1	none
O=C(O)c1ccc(NS(=O)(=O)c2ccc3c(c2)OCCO3)cc1	none
Cc1ccc(C(=O)CSc2nn3c(=O)c(C(C)(C)C)nnc3s2)cc1	none
COc1ccc(S(=O)(=O)Cc2ccc(C(=O)N3CCN(c4cccc(C)c4)C(C)C3)o2)cc1 (stereo not given)	CYP2C9 inhib 90.2, CYP2C19 inh 58.5
Cc1c(O)ccc2c3c(c(=O)oc12)CCC(C)C3 (stereo not given)	CYP2C19 inh 93
COc1ccc(OC)c(S(=O)(=O)N(C)CC(=O)N2CCN(c3cccc(Cl)c3)CC2)c1	CYP2C9 inhib 91.8, CYP2C19 inh 84.9
COC(=O)c1ccccc1NC(=O)Cn1cnc2c(cnn2-c2ccccc2)c1=O	none
Cc1nn(CCOc2ccccc2)c(=O)n1-c1c(F)cccc1F	CYP2C19 inh 85
CC(C)(C)c1nnc2sc(SCC(=O)N3CCCc4ccccc43)nn2c1=O	CYP2C19 inh 71
CCCCCCNS(=O)(=O)c1nc2nc(C)cc(C)n2n1	none
COCn1c(-c2ccc(OC)c(OC)c2)nc2ccccc21	none
CN(Cc1nc(-c2ccccn2)no1)S(=O)(=O)c1ccc(Br)cc1	CYP2C9 inhib 61, CYP2C19 inh 61
Fc1ccc(-c2n[nH]c(=S)n2CC2CCCO2)cc1 (stereo not given)	none
O=C(CSc1ncnc2ccccc12)Nc1ccc(N2CCOCC2)cc1	none
Cc1cccc(CN2C(=O)N/C(=C/c3cc(C)n(-c4cc(C)ccn4)c3C)C2=O)c1	CYP2C9 inhib 61
CCC(C)(C(=O)NC1CCCCC1)N(Cc1cccs1)C(=O)Cc1cccs1 (stereo not given)	none
Cc1cccc(NC2=C(Cl)C(=O)OC2NC(=O)c2ccccc2)c1 (stereo not given)	CYP2C9 inhib 54
COC(=O)C(CC(C)C)NC(=O)CSc1nc(-c2ccccc2)c(C#N)c(=O)[nH]1 (stereo not given)	CYP2C9 inhib 88.3, CYP2C19 inh 65.4
O=C(Nc1ccccc1)N(Cc1ccccc1)C1=NCCS1	CYP2C9 inhib 56
CC1CCCN(C(C(=O)Nc2ccc3c(c2)OCO3)c2ccccc2)C1 (stereo not given)	CYP2C9 inhib 82.4, CYP2C19 inh 80.1
O=C(Cn1c(=O)sc2ccccc21)Nc1ccc(S(=O)(=O)N2CCCC2)cc1	CYP2C9 inhib 98, CYP2C19 inh 80
Cc1cc(C)c2c(=O)n(CC(=O)NCCCN3CCOCC3)sc2n1	CYP2C9 inhib 81.4
CCCc1ccc(OCc2nc(-c3ccc(NC(=O)c4ccco4)cc3)no2)cc1	none
CC(C)NC(=O)NC(=O)COC(=O)c1ccccc1Oc1ccccc1	none
CC(=O)n1cc(C(C[N+](=O)[O-])SCCN)c2ccccc21 (stereo not given)	none (no result: CD11b adhes inh, Mac1 fbg enh)
O=S(=O)(Nc1ccc(S(=O)(=O)N2CCCCCC2)cc1)c1cccs1	CYP2C9 inhib 91
CCN(CC)S(=O)(=O)c1cccc(C(=O)N[C@H](C(=O)NCc2ccccc2F)C(C)C)c1	CYP2C9 inhib 85
O=C(Nc1ccccc1C(=O)NCc1ccco1)c1ccccc1	CYP2C9 inhib 74, CYP2C19 inh 54
CCCC(=O)NC(Nc1cc(C(F)(F)F)ccc1Cl)C(Cl)(Cl)Cl (stereo not given)	none
O=CNC1CCCc2c1[nH]c1ccc(Cl)cc21 (stereo not given)	CYP2C9 inhib 99, CYP2C19 inh 65
CCC(=O)Nc1cccc(NC(=O)c2cccc([N+](=O)[O-])c2)c1	none
CC(=O)C1=C(N2CCCCC2)CCC1=O	none
COc1cccc(-c2nnc(SCc3nc4ccccc4s3)n2C)c1	CYP2C19 inh 81.3
COc1cc(NS(=O)(=O)c2ccc(NS(=O)(=O)c3ccccc3)cc2)nc(OC)n1	CYP2C9 inhib 78
CC(C(=O)Nc1ccc(Cl)cc1)c1ncc(C(F)(F)F)cc1Cl (stereo not given)	CYP2C19 inh 94
Cc1cccc(NS(=O)(=O)c2ccc(C3CCCCC3)cc2)c1	CYP2C19 inh 69
Cc1ccc(NC(=O)c2ccc(CSc3nccc(C)n3)cc2)cc1	CYP2C9 inhib 64
CCOC(=O)C1CCN(C(=O)CCc2c(C)nc3c(-c4ccc(F)cc4)c(C)nn3c2C)CC1	none
CC(C)(C)C(=O)c1cnc(Nc2ccccc2Cl)s1	none
COc1ccc(CNC(=O)CSc2nc3nc(C)cc(C)n3n2)cc1	CYP2C9 inhib 61
CN(C)S(=O)(=O)c1ccc2c(c1)C(CC(=O)O)NC2=O (stereo not given)	none
O=C(Cc1ccccc1)NCCCN1CCN(CCCNC(=O)Cc2ccccc2)CC1	none
CCOc1ccc(-n2ccnc2SCC(=O)Nc2nnc(CC)s2)cc1	none (no result: CD11b adhes inh, Mac1 fbg enh)
Cc1ccc(-c2noc(CCC(=O)Nc3ccccc3C)n2)cc1	none
COc1ccc(Cc2nnc(NC(=O)c3cccc([N+](=O)[O-])c3)s2)cc1	none (no result: CYP2C9 inhib, CYP2C9 activ, CYP2C19 activ, CYP2C19 inh)
CC(C)(C)c1csc(NC(=O)CSc2nc3ccccc3c(=O)[nH]2)n1	CYP2C9 inhib 94, CYP2C19 inh 67
